We go through 20 compounds from paper PMC4552634, “A New Set of Chemical Starting Points with Plasmodium falciparum Transmission-Blocking Potential for Antimalarial Drug Discovery” (PLoS ONE, 2015).

Hit rate of the full screen: of about 13,000 compounds, about 3,200 (25%) showed an effect of 50% or more. This is one part of the list.

For this assay, the system named is P. falciparum stage V gametocytes. On the set-up: BacTiter-Glo ATP luminescence viability of purified stage V gametocytes in 384-well plates, per cent inhibition versus DMSO. The conditions noted are these: 48 h, 5 µM; inhibitor.
Take `CN1CCN(c2ccc(-c3cccc(NC(=O)c4cccc(Cl)c4)c3)nn2)CC1` [TCMDC-125348]: the “% Inhibition” value was 20.42%.

For `COc1cc(Cc2cnc3nc(N)nc(N)c3c2C)cc(OC)c1OC` [TCMDC-138058], the “% Inhibition” value came out at -6.965%.

For `Cc1[nH]c(C)c(-c2ccc(Oc3ccc(F)cc3)cc2)c(=O)c1Cl` [TCMDC-134728], the “% Inhibition” value worked out at 77.31%.

Consider `Cc1cccc(Cn2ccc3c(N)nc(N)nc32)c1` [TCMDC-137327], for which the “% Inhibition” value was 54.63%.

With `Cc1ccc(C2(C)CN(CCCOc3cccc(-c4ccc(C(=O)NC(C)C)cc4)c3)CCO2)cc1` (stereo not drawn) [TCMDC-134386], the “% Inhibition” value is given as 27.16%.

For `O=C(NCCN1CCCCC1)c1ccc(Nc2nccc(Nc3ccc(Oc4ccccc4)cc3)n2)cc1` [TCMDC-138608], the “% Inhibition” value is on record as -29.44%.

For `COc1ccccc1N1CCN(CCCCNC(=O)c2ccc(NC(=O)c3ccc4ccccc4c3)cc2)CC1` [TCMDC-138109], the “% Inhibition” value stood at -15.04%.

On to `NC1CCN(Cc2cccc(-c3ccc(-c4nc5ccc(F)cc5[nH]4)cc3)c2)C1` (stereo not drawn) [TCMDC-133853], for which the “% Inhibition” value is 40.4%.

`Oc1cc2c(cc1CN1CCN(Cc3cccs3)CC1)CCC2` [TCMDC-125012]: the “% Inhibition” value amounted to 1.025%.

For the compound `CCc1cccc(C)c1-n1nc(-c2cc(C(C)(C)C)oc2C)cc1N` [TCMDC-134028], the “% Inhibition” value is on record as 9.67%.

In the case of `CCNc1cc(C(=O)N[C@@H](Cc2ccccc2)[C@H](O)CNC(C)(C)Cc2cccc(Cl)c2)cc(N2CCCCS2(=O)=O)c1` [TCMDC-135309], the “% Inhibition” value is given as 13.84%.

Take `CC1CN(c2cnn(Cc3ccc(NC(=O)Nc4ccc(F)cc4[N+](=O)[O-])cc3)c(=O)c2Cl)CC(C)N1` (stereo not drawn) [TCMDC-141939]: the “% Inhibition” value is on record as 5.517%.

In the case of `Cc1ccccc1C1CCN(C2CCC(NC(=O)c3ccc(-c4ccccc4F)o3)CC2)CC1` (stereo not drawn) [TCMDC-134110], the “% Inhibition” value was determined as 121.1%.

`O=C(NCCCCCN1CCC(c2ccc(O)cc2)CC1)c1ccc(-c2ccccc2)cc1` [TCMDC-139196]: the “% Inhibition” value was found to be -56.25%.

`Clc1ncnc2ncn(Cc3cccc(Br)c3)c12` [TCMDC-137635]: the “% Inhibition” value is 63.17%.

With `Clc1ccc(CNCCCCCCCNCc2ccc(Cl)c(Cl)c2)cc1Cl` [TCMDC-138075], the “% Inhibition” value is given as 16.46%.

Turning to `CNc1ccc(CNCc2cccc(-c3ccc(-c4nc5ccc(C(F)(F)F)cc5[nH]4)cc3)c2)cc1` [TCMDC-132982], the “% Inhibition” value is reported as -73.95%.

Regarding `CCOc1cc(Cc2cnc(N)nc2N)cc(OCC)c1OCCCCC(=O)OC` [TCMDC-137176], the “% Inhibition” value is recorded as -10.63%.

Consider `COc1cc(CCCON2C(N)=NC(N)=NC2(C)C)cc(OC)c1OC` [TCMDC-131726], for which the “% Inhibition” value is on record as 7.417%.

Take `CCC1CN2CCc3c([nH]c4ccccc34)C2CC1CC1=NCCc2c1[nH]c1ccccc21` (stereo not drawn) [TCMDC-141998]: the “% Inhibition” value was 9.363%.

The % Inhibition is the relative decrease from the control value, in per cent.
